Source: PubChem BioAssay (NCATS)
Several values for one entry are separate records, joined by “and”; a condition that tells them apart may be missing. Equal entries are not always repeated. Records with an inconclusive call do not appear. Activity calls are given as the source filed them. Unless noted, calls come from the whole dose curve; as a rule, active = well fitted inhibition curve with a large enough effect; inconclusive = small, poorly fitted or top-dose-only effect; inactive = flat fitted curve, though single readings scatter.

How the values were obtained:
[1] = Drug repurposing screens with cells derived from glioblastoma tumor samples (AID 1345199); details: GBM patient neurospheres viability, ATP luminescence, 48 h; note: % is set by controls: 0 for no effect and ±100 for the full control effect; nearly all actives have a fitted effect of over 40% in size
How it was run: (§1)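 Primary testing used CD133+ neurospheres from four GBM patients, seven concentrations, 48 h exposure and ATP-based viability; confirmation added three slower-growing patient lines.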

[2] = test system: astro; assay: as above; details: viability, ATP luminescence, 48 h; series mostly up to 45.9 µM
How it was run: as §1

[3] = target: Nuclear receptor subfamily 1 group I member 2 (Rattus norvegicus) (UniProt Q9R1A7); assay: qHTS assay for small molecule activators of the rat pregnane X receptor (rPXR) signaling pathway (AID 651751; call rule not given here; note: 0% is about no effect); details: rPXR reporter cells, luciferase (One-Glo), 24 h
Chain of Nuclear receptor subfamily 1 group I member 2 (Rattus norvegicus) (Q9R1A7 whole entry, looked up): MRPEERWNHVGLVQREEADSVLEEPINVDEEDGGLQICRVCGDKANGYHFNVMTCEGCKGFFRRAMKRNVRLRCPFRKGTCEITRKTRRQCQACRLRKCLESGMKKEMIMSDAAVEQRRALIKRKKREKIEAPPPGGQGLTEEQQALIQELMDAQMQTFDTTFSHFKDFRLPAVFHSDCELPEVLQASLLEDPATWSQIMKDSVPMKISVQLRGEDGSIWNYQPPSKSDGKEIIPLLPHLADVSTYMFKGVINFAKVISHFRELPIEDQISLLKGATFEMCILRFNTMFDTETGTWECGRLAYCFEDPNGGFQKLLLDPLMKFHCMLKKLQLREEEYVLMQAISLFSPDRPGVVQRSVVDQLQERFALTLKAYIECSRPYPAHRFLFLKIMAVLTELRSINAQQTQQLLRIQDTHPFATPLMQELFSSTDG

[4] = qHTS assay for small molecule activators of the human pregnane X receptor (PXR) signaling pathway (AID 720659; call rule not given here; note: 0% is about no effect); details: DPX-2 HepG2 CYP3A4-luciferase, 24 h; series mostly up to 92.3 µM
[5] = at 45.9 µM (top of the series), tumour line B
[6] = at 45.9 µM (top of the series), tumour line D
[7] = at 46 µM (top of the series), tumour line A
[8] = at 46.1 µM (top of the series), tumour line C

CO
inactive: activity, negative = cell killing [1, 5] -8.56% | activity, negative = cell killing [1, 6] -4.99% | activity, negative = cell killing [1, 7] -10.2% | activity, negative = cell killing [1, 8] -11.6% | Potency [2] | max response [3] 4.07% | outcome [4]

CN(CCO)CC(O)Cn1cnc2c1c(=O)n(C)c(=O)n2C (configuration not stated) (tested in a mixture with another compound)
inactive: activity, negative = cell killing [1, 5] -0.373% | activity, negative = cell killing [1, 6] -10.7% | activity, negative = cell killing [1, 7] -23.5% | activity, negative = cell killing [1, 8] -30% | Potency [2] | max response [3] -1.56% | outcome [4]

OCC(O)CO
inactive: activity, negative = cell killing [1, 5] -10.1% | activity, negative = cell killing [1, 6] -10.7% | activity, negative = cell killing [1, 7] -18.9% | activity, negative = cell killing [1, 8] 6.43% | Potency [2] | max response [3] -2.39% and -3.75% | outcome [4]

C[C@]12CC[C@@H]3c4ccc(O)cc4CC[C@H]3[C@@H]1CC[C@@H]2OP(=O)(O)O
inactive: activity, negative = cell killing [1, 5] -7.23% | activity, negative = cell killing [1, 6] -13% | activity, negative = cell killing [1, 7] -23.9% | activity, negative = cell killing [1, 8] 22.6% | Potency [2]

CCN1C(=O)NC(c2ccccc2)C1=O (configuration not stated)
inactive: activity, negative = cell killing ([1]; at 20 µM (top of the series), tumour line C) -11.1% | activity, negative = cell killing ([1]; at 21.2 µM (top of the series), tumour line B) -3.29% | activity, negative = cell killing ([1]; at 21.2 µM (top of the series), tumour line D) -11.8% | activity, negative = cell killing ([1]; at 21.3 µM (top of the series), tumour line A) -9.7% | Potency [2]

O=P(O)(O)O
inactive: activity, negative = cell killing [1, 5] 9.14% | activity, negative = cell killing [1, 6] -2.27% | activity, negative = cell killing [1, 7] -6.51% | activity, negative = cell killing [1, 8] 0.794% | Potency [2] | max response [3] -0.433% | outcome [4]

CC/C=C\C/C=C\C/C=C\CCCCCCCC(=O)O
inactive: activity, negative = cell killing [1, 5] 8.6% | activity, negative = cell killing [1, 6] -7.43% | activity, negative = cell killing [1, 7] -13.9% | activity, negative = cell killing [1, 8] 5.73% | Potency [2] | max response [3] -2.75% | outcome [4]

Cc1ncc[nH]1
inactive: activity, negative = cell killing [1, 5] -1% | activity, negative = cell killing [1, 6] -14.2% | activity, negative = cell killing [1, 7] -4.28% | activity, negative = cell killing [1, 8] -3.58% | Potency [2] | max response [3] 1.58% | outcome [4]
